Test results published in PubChem BioAssay (NCATS).
Records with an inconclusive call do not appear. Calls of active or inactive are those of the source. Calls follow the shape of the dose curve; as a rule, active = well fitted cell-killing curve with a large enough effect; inconclusive = small, poorly fitted or top-dose-only effect; inactive = flat fitted curve, though single readings scatter.

Assay: qHTS of pediatric cancer cell lines to identify multiple opportunities for drug repurposing: Primary screen for TC32 cells (AID 1347089); also: nearly all actives have a fitted effect of over 60% in size
Settings: TC32 Ewing sarcoma viability, CellTiter-Glo luminescence, 48 h; series mostly up to 45.8 µM; activity change, negative = cytotoxic: at the top concentration
Source text: Drug repurposing or repositioning has been offered as a strategy for drug development in oncology programs. This approach has special potential for childhood cancers and other rare or orphan diseases, where the expected return on new drug development has been a disincentive to pharmaceuticals.
In this project we exploit the poly-pharmacology of drugs to discover new indications via phenotypic screening of a panel of 19 well-characterized cell lines derived from solid tumors seen in children and adolescents. The goal is to identify approved drugs with previously unrecognized anticancer properties that has the potential to reveal new mechanisms and biological processes involved in carcinogenesis or drug resistance. We employed a titration-based paradigm (quantitative high-throughput screening or qHTS), where all compounds were tested at multiple concentrations for their effect on cell viability. Concentration-response curves (CRCs) were derived directly from the primary screen, and both potency and efficacy values were used to identify compounds with robust bioactivity profiles. We screened the NIH Chemical Genomics Center (NCGC) Pharmaceutical Collection (NPC) and Mechanism Interrogation Plate (MIPE) small molecule collections of approved and investigational compounds against these cell lines; and measured metabolically active cells after 48 hours of compound treatment as a proxy for cell viability.
Assay Submitter: Nathalia J. Martinez, National Center for Advancing Translational Sciences, National Institutes of Health, Rockville, MD, USA; email: natalia.martinez@nih.gov
[1] Shen, M et al. Quantitative high-throughput phenotypic screening of pediatric cancer cell lines identifies multiple opportunities for drug repurposing. Oncotarget 2017 Dec 19;9(4):4758-4772. PMID 29435139.
The cells were obtained from University of North Carolina (UNC), Pediatric Preclinical Testing Program (PPT), and Coriell Institute (CI).
qHTS cell viability assay:
Cells were assayed in growth media at a density of 500-1,000 cells/well. Five microliters of cells were dispensed into 1,536-well, white, solid-bottom, TC-treated plates (Greiner Bio One) using a multidrop dispenser and incubated at 37 degrees C, 5% CO2, under a humidified atmosphere for 5 hours. Twenty-three nanoliters of compounds and controls (neutral control DMSO or positive control bortezomib at final concentration of 2.3 uM) were subsequently transferred by Kalypsys pintool. For primary screens, the MIPE collection was tested at 11-point dilutions (final concentrations range from 0.78 nM to 46 µM) and the NPC collection at 8-point dilutions (final concentrations range from 0.59 nM to 46 µM). Compounds tested in follow-up screens were assayed at 11-point dilutions. Cells were incubated for 48 hours, followed by addition of 3 uL of CellTiter-Glo (Promega). After a 15min incubation at room temperature, samples were analyzed for luminescence intensity using a ViewLux High-throughput CCD imager equipped with clear filters.
% is scaled to controls: 0 for no effect and ±100 for the full control effect; potency is read from the fitted curve at half-maximal effect.

Row | SMILES | Potency | activity change, negative = cytotoxic
1 | CCc1ccc(CCOc2ccc(CC3SC(=O)NC3=O)cc2)nc1 (stereo not given) | inactive | 
2 | Nc1ccc(S(=O)(=O)Nc2ccnn2-c2ccccc2)cc1 | inactive | 
3 | CCC(C)n1ncn(-c2ccc(N3CCN(c4ccc(OC[C@H]5CO[C@](Cn6cncn6)(c6ccc(Cl)cc6Cl)O5)cc4)CC3)cc2)c1=O (stereo not given in full) | inactive | 
4 | NC(=O)c1ccc(-c2nc(-c3ccc4c(c3)OCCO4)c(-c3ccccn3)[nH]2)cc1 |  | 11.6% (inactive)
5 | COCC(=O)NCC=Cc1ccc2ncnc(Nc3ccc(Oc4ccc(C)nc4)c(C)c3)c2c1 |  | -3.94% (inactive)
6 | CC(=O)Oc1ccccc1C(=O)O | inactive | 
7 | CC(C)OC(=O)C1=CN(C(=O)c2ccc(F)c(F)c2)CC(C)(C)c2c1[nH]c1ccccc21 |  | -0.0359% (inactive)
8 | Oc1cccc(-c2nc(N3CCOCC3)c3oc4ncccc4c3n2)c1 | 0.758 µM (active) | 
9 | COc1ccc(-c2ccc3c(N4CCOC[C@H]4C)nc(N4CCOC[C@H]4C)nc3n2)cc1CO | 0.165 µM (active) | 
10 | O=C(NOC[C@H](O)CO)c1ccc(F)c(F)c1Nc1ccc(I)cc1F |  | 10.8% (inactive)
11 | COc1ccccc1-c1cccc(-c2c(O)c3cc(C#N)c(Cl)cc3[nH]c2=O)c1 |  | 11.8% [at 92.2 µM] (inactive)
12 | C[C@H](NC(=O)Cc1cc(F)cc(F)c1)C(=O)N[C@@H]1C(=O)N(C)c2ccccc2-c2ccccc21 |  | 4.98% (inactive)
13 | Cc1c(CN2CCN(C(=O)C(C)C)CC2)sc2c(N3CCOCC3)nc(-c3cnc(N)nc3)nc12 | 0.466 µM (active) | 
14 | OC(CCN1CCCCC1)(c1ccccc1)C1CC2C=CC1C2 (stereo not given) | inactive | 
15 | O=C(Nc1cccnc1)N1CCC(Cc2cccc(Oc3ccc(C(F)(F)F)cn3)c2)CC1 |  | -15.4% (inactive)
16 | Nc1nc2c(ncn2COCCO)c(=O)[nH]1 | inactive | 
17 | CCCn1c(=O)c2[nH]c(C34CC5CC3C[C@@H](C5)C4)nc2n(CCC)c1=O |  | 11.1% (inactive)
18 | CC[C@@H](C)[C@H](NC(=O)[C@H](CC1CCCCC1)NC(=O)c1ccno1)C(=O)N1CCC2(CCc3ccccc32)CC1 |  | -2.29% (inactive)
19 | Cc1ccc(NC(=O)c2cccc(C(C)(C)C#N)c2)cc1Nc1ccc2ncn(C)c(=O)c2c1 |  | -12.8% (inactive)
20 | O=c1n(CCCN2CCN(c3cccc(Cl)c3)CC2)nc2ccccn12 | inactive | 

Row | SMILES | Potency | activity change, negative = cytotoxic
21 | CCOc1cc(C(=O)Nc2ccc(Cl)c(-c3nc4ccccc4[nH]3)c2)cc(OCC)c1OCC |  | -15.1% (inactive)
22 | N#CC[C@H](C1CCCC1)n1cc(-c2ncnc3[nH]ccc23)cn1 |  | -3.03% (inactive)
23 | COc1cc2c(cc1OC)CN(CCc1ccc(NC(=O)c3cccc4c(=O)c5cccc(OC)c5[nH]c34)cc1)CC2 |  | 24.6% (inactive)
24 | Cc1c(C)c2c(c(C)c1O)CCC(C)(COc1ccc(CC3SC(=O)NC3=O)cc1)O2 (stereo not given) | inactive | 
25 | NCCc1ccc(O)c(O)c1 |  | 11.2% (inactive)
26 | O=C(O)[C@@H](c1ccc(OCc2ccc3ccccc3n2)cc1)C1CCCC1 |  | -0.203% (inactive)
27 | COCCNCCCn1c(C(=O)CF)c(-c2ccc(C)cc2)c2c(N)ncnc21 |  | 7.68% (inactive)
28 | CC(c1cc2ccccc2s1)N(O)C(N)=O (stereo not given) | inactive | 
29 | Cn1cc(-c2ccc3nnc(C(F)(F)c4ccc5ncccc5c4)n3n2)cn1 |  | 13.7% (inactive)
30 | O=C(C=Cc1ccc(/C=C/C(=O)Nc2ccc(C3=NCCN3)cc2)cc1)Nc1ccc(C2=NCCN2)cc1 |  | 6.99% (inactive)
31 | Clc1cccc(Cl)c1NC1=NCCN1 | inactive | 
32 | Cc1cnc(Nc2ccc(OCCN3CCCC3)cc2)nc1Nc1cccc(S(=O)(=O)NC(C)(C)C)c1 |  | 14.3% (inactive)
33 | O=c1[nH]cnc2[nH]ncc12 | inactive | 
34 | N=c1nc(N2CCCCC2)cc(N)n1O | inactive | 
35 | CCOc1ccn(-c2ccc(F)cc2)c(=O)c1C(=O)Nc1ccc(Oc2ccnc(N)c2Cl)c(F)c1 |  | -23.9% (inactive)
36 | CN(C)c1ccc(C2Nc3ccc4ccccc4c3C3=C2C(=O)CC(C)(C)C3)cc1Br (stereo not given) |  | -6.6% (inactive)
37 | CCCS(=O)(=O)Nc1ccc(F)c(C(=O)c2c[nH]c3ncc(Cl)cc23)c1F |  | -14% (inactive)
38 | Cc1c(CCOc2ccc(C(=O)O)cc2)c2cc(Cl)ccc2n1C(c1ccccc1)c1ccccc1 |  | 4.81% (inactive)
39 | Nc1nc2[nH]cc(CCc3ccc(C(=O)N[C@@H](CCC(=O)O)C(=O)O)cc3)c2c(=O)[nH]1 | 4.66 µM (active) | 
40 | CCOC(=O)N[C@@H]1CC[C@@H]2[C@@H](C1)C[C@H]1C(=O)O[C@H](C)[C@H]1[C@@H]2C=Cc1ccc(-c2cccc(F)c2)cn1 |  | 9.47% (inactive)
